The nature of test [1]: viability loss in pontine glioma line – cell-based, SU-DIPG-XIII, MIPE5.0, CellTiter-Glo, qHTS, dose response (AID 1347064; cut-off not given, nearly all actives have AC50 up to about 23 µM). The note with it: CellTiter-Glo ATP luminescence.
The nature of test [2]: viability loss in pontine glioma line – cell-based, SU-DIPG-XXV, MIPE5.0, CellTiter-Glo, qHTS, dose response (AID 1347065; cut-off not given, nearly all actives have AC50 up to about 26 µM;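 further: cells exposed to compound for 48 hours before ATP readout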). The note with it: CellTiter-Glo ATP luminescence. In general terms: ATP-based viability assays read luminescence as a measure of living cells.
Test [3] can be described thus: compounds altering HSF1 focus formation in cells – imaging, Selleck Cancer Library (AID 1347162; in the data active means plate-normalised HSF1 focus index below about 0.46). As to conditions: human cells, HSF1 nuclear foci imaging, at 10 µM; SSMD: measured here: HSF1 foci SSMD mean; cell count: measured here: cell number; plate-normalised HSF1 focus index: stronger effect = lower value.
Test [4] in a line: growth inhibition, single agents and combos, LFS_MB_1R, cell-based, cisplatin or BGB combos, synergistic combos for chromothripsis tumors (AID 1671452).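 Further: cells exposed for 96 hours before readout.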 The note with it: LFS_MB_1R medulloblastoma cells, stronger effect = higher value.
Test [5] is described as follows: growth inhibition, single agents and combos, CRL2098, cell-based, BGB or cisplatin IC20 combos, synergistic combos for chromothripsis tumors (AID 1671454).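 Further: cells exposed for 96 h before readout; 0% = vehicle DMSO and 100% = killing by high DMSO.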 The note with it: CRL2098 osteosarcoma cells, drug combinations, stronger effect = higher value.
The nature of test [6]: growth inhibition, single agents and combos, HD-MB03, cell-based, BGB or cisplatin IC20 combos, synergistic combos for chromothripsis tumors (AID 1671455; in the data active means inhibition above about 83%;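 further: 0% = vehicle DMSO and 100% = high DMSO as cytotoxic control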). As to conditions: HD-MB03 medulloblastoma cells, stronger effect = higher value.
Test [7] can be described thus: growth inhibition, single agents and combos, UWB1.289, cell-based, BGB or cisplatin combos, synergistic combos for chromothripsis tumors (AID 1671456).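 Further: cells exposed to compound for four days; 0% = vehicle DMSO and 100% = killing by high DMSO.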 The note with it: UWB1.289 ovarian carcinoma cells, stronger effect = higher value.
Test [8] can be described thus: growth inhibition, single agents and combos, LFS_MB_2R, cell-based, cisplatin combos, synergistic combos for chromothripsis tumors (AID 1671457).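 Further: cells exposed to compound for four days before readout.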 As to conditions: LFS_MB_2R medulloblastoma cells, stronger effect = higher value.
Test [9] can be described thus: growth inhibition, MDA-MB-436, cell-based, BGB or cisplatin combos, synergistic combos for chromothripsis tumors (AID 1671458; call rule not given here;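 further: cells exposed for 96 hours; 0% = vehicle DMSO and 100% = killing by high DMSO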). As to conditions: MDA-MB-436 breast carcinoma growth inhibition, drug combinations, stronger effect = higher value.
The nature of test [10]: UWB1.289_BRCA1 ovarian cancer growth, cell-based, BGB or cisplatin combinations (AID 1671459). As to conditions: UWB1.289 BRCA1 ovarian carcinoma, drug combinations, stronger effect = higher value.
Test [11] in a line: drug combination toxicity in non-malignant astrocytes – cell-based, BGB or cisplatin IC20 combos, cytotoxicity control for chromothriptic childhood tumor combination screen (AID 1671460).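 Further: cells exposed to compounds for 96 hours before viability readout; 0% = vehicle and 100% = killing control.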 As to conditions: Human astrocytes, viability inhibition, drug combinations, at 0.5 µM, stronger effect = higher value.
Test [12] is described as follows: BT084 cell growth, single and combined drugs, ICGC_MB145, cisplatin and BGB IC40 combos (AID 1671461).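 Further: cells exposed to drugs for 96 hours; 0% = vehicle DMSO and 100% = high DMSO full killing control.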 The note with it: BT084 medulloblastoma cells, drug combinations, stronger effect = higher value.
A short description of test [13]: RCMB18 cell growth, single agent and combined, cisplatin and BGB IC40 combos (AID 1671462).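 Further: cells exposed to compound for four days.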 As to conditions: RCMB18 medulloblastoma cells, stronger effect = higher value.
Test [14] in a line: CRL1545 cell growth, single agent and combined, cisplatin and BGB IC20 combos (AID 1671464).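 Further: cells exposed to compound for 96 hours before readout; 0% = vehicle DMSO and 100% = high DMSO killing control.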 As to conditions: CRL1545 osteosarcoma cells, stronger effect = higher value.
Setting [15] is: measured here: combination with cisplatin, at 0.5 µM.
Where [16] appears, read: measured here: combination with cisplatin, at 5 µM.

Inconclusive results are not listed. The source made the active and inactive calls. Unless noted, no stated cut-off is given here; in the data, active means inhibition above about 80%; inactive means the rest.

Turning to `O=c1[nH]c2ccccc2n1CCCN1CCC(n2c(=O)[nH]c3cc(Cl)ccc32)CC1`, in test [1], the compound was classed as inactive.
As for `O=C(O)c1nn(Cc2ccc(Cl)cc2Cl)c2ccccc12`, in test [2], the result was inactive. In addition, in [3], the SSMD is 0.502, the cell count is 6570 and the plate-normalised HSF1 focus index was 1.03 (inactive).
Turning to `CN(C)[C@@H]1C(=O)C(C(N)=O)=C(O)[C@@]2(O)C(=O)C3=C(O)c4c(O)cccc4[C@@](C)(O)[C@H]3C[C@@H]12`, the compound was classed as inactive in test [2].
For orientation: inhibition means the relative decrease from the control value, in per cent. For `O=C(O)CCCc1ccc(N(CCCl)CCCl)cc1`, the inhibition is 1.38% (inactive) in test [4] (at 0.5 µM); -18.1% in test [4] (measured here: combination with BGB IC40, at 0.05 µM); 34.7% in test [4] (setting [15]); 17.9% in test [4] (setting [16]); -43.4% (inactive) in [5] (at 0.5 µM); -73.2% in [5] (measured here: combination with BGB at IC20, at 0.5 µM). Further, the inhibition was -65.8% in [5] (measured here: combination with cisplatin at IC20, at 0.5 µM); -3.23% (inactive) in test [6] (at 0.5 µM); -9.02% in [6] (measured here: combo with BGB at IC20, at 0.5 µM); 0.904% in test [6] (measured here: combo with cisplatin at IC20, at 0.5 µM); -7.41% (inactive) in [7] (at 0.5 µM); -22.1% in [7] (measured here: inhibition with BGB combination, at 0.05 µM). In addition, the inhibition was -7.19% in test [7] (measured here: inhibition with cisplatin combination, at 0.05 µM); -24.2% (inactive) in [8] (at 0.5 µM); -24.7% in test [8] (setting [15]); -25.9% in [8] (setting [16]); -23.5% (inactive) in test [9] (at 0.5 µM); -17.2% in test [9] (measured here: BGB combination, at 0.5 µM). The inhibition was -7.5% in test [9] (measured here: BGB combination, at 5 µM); -37.9% in test [9] (measured here: cisplatin combination, at 0.5 µM); -2.83% in test [9] (measured here: cisplatin combination, at 5 µM); -9.82% in [10] (BGB combination, concentration series, at 5 µM); -20.2% (inactive) in test [10] (at 0.5 µM); 4.66% in [10] (cisplatin combination, concentration series, at 5 µM). Also, the inhibition was -13.8% (inactive) in [11]; -14.7% in [11] (measured here: combo with BGB IC20); -9.75% in test [11] (measured here: combo with cisplatin IC20); -18.3% (inactive) in test [12] (at 0.5 µM); -2.56% in test [12] (cisplatin combination, at 0.5 µM); -9.03% in test [12] (cisplatin combination, at 5 µM). For the same compound, the inhibition was 37.2% in test [12] (measured here: BGB IC40 combination 0.05 uM, at 0.05 µM); -26.4% in test [12] (single agent, at 5 µM); -21.5% (inactive) in test [13] (at 0.5 µM); -8.27% in test [13] (cisplatin combo, at 5 µM); -18.3% in test [13] (measured here: BGB IC40 combination, at 0.05 µM); -40% in [13] (setting [15]). Besides, the inhibition was -21% in [13] (single agent, at 5 µM); -17.8% (inactive) in test [14] (at 0.5 µM); -15.9% in test [14] (measured here: with BGB IC20 combination, at 0.5 µM); -18.8% in test [14] (measured here: with cisplatin IC20 combination, at 0.5 µM); 15.9% in [14] (single agent, at 0.05 µM); 10.1% in test [14] (single agent, at 5 µM).

Values taken from PubChem BioAssay.
